High-throughput results as filed in PubChem.
VP16 counter: VP16 counterscreen qHTS for inhibitors of ROR gamma transcriptional activity. Drosophila S2 Gal4-VP16 UAS-luciferase, luminescence, 20 h. actives 3.5% (n = 310,000). Potency, µM (series often up to 53.6 µM), inactives show at the highest dose activity, negative = inhibition, hits mostly inhibitors. AID 2546, 2010;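 further: Gal4-VP16 expression switched on by copper sulfate through the metallothionein promoter; on the % scale 0 is the no-effect control and ±100 the full control effect; nearly all actives have a fitted effect of over 50% in size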
ELG1 DNA repair: qHTS screen for small molecules that inhibit ELG1-dependent DNA repair in human embryonic kidney (HEK293T) cells expressing luciferase-tagged ELG1; HEK293T ELG1-luciferase reporter, luminescence, 16 h; DNA damage induced by 5-fluorouridine; Potency, µM (doses to about 46.1 µM), for the others: at the top dose activity change, negative = inhibition, most hits filed as inhibitors; actives 2.3% (n = 330,000); AID 504467, 2011; further: on the % scale 0 is the no-effect control and ±100 the full control effect; nearly all actives have a fitted effect of over 55% in size
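Reporter activity after DNA damage by 5-fluorouridine is monitored. Compound-treated cells incubate 16 hr at 37 °C, then ONE-Glo is added for 30 min before luminescence reading.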
SW480 rereplic: A quantitative high throughput screen for small molecules that induce DNA re-replication in SW480 colon adenocarcinoma cells; AID 624297, 2012; Potency, µM (titrated, usually from 46.1 µM), for inactives: at the top dose re-replication activation, most hits filed as activators; actives 1.8% (n = 340,000); SW480 DNA re-replication, Hoechst DNA content imaging, 48 h; further: % of control where 0% means no effect; nearly all actives have a fitted effect of over 55% in size
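DNA re-replication was detected as more nuclei of elevated Hoechst intensity after 48 hr exposure to compound (23 nL pinned per well of 250 cells).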
MCF10A rereplic: A quantitative high throughput screen for small molecules that induce DNA re-replication in MCF 10a normal breast cells; Potency, µM (series often up to 46.1 µM), for the others: at the highest dose activity, positive = re-replication, actives largely listed as activators; MCF 10A DNA re-replication, Hoechst nuclear intensity, 48 h; actives 2.9% (n = 350,000); further: % of control where 0% means no effect; nearly all actives have a fitted effect of over 50% in size
RORgamma inh: qHTS for inhibitors of ROR gamma transcriptional activity | Potency, µM (doses to about 53.6 µM), inactives show top-dose activity change, negative = inhibition, usual class: inhibitors | AID 2551, 2010 | Drosophila S2 Gal4-RORgamma UAS-luciferase reporter, 20 h | actives 5.4% (n = 310,000); further: on the % scale 0 is the no-effect control and ±100 the full control effect; nearly all actives have a fitted effect of over 60% in size
Target sequence (P51450 whole entry, looked up, the tested form may be a part): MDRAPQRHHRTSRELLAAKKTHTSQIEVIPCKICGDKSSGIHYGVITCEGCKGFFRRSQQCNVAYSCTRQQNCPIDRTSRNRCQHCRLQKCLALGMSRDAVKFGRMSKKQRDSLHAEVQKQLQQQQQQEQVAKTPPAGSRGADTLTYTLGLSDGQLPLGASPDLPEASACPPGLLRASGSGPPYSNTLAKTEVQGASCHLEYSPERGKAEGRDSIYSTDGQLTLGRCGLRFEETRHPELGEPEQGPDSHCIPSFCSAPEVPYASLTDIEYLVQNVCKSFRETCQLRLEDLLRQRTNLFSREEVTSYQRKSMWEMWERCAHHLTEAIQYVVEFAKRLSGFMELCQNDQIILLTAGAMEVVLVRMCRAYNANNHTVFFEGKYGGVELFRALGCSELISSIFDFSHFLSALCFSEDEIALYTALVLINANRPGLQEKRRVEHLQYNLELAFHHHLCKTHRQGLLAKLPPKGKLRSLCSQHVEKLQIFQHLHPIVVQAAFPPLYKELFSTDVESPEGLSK
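In this cell-based reporter format, copper sulfate (700 uM final) drives Gal4–ROR gamma fusion expression from a metallothionein promoter in Drosophila Schneider cells; compounds preincubated 1 hr, reporter read after 20 hr at ambient temperature.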
Active calls of the source: *; ? = inconclusive; nt = no result given; [ ] = another dose, or the depositor's remark. This is a sample that favours compounds with a hit; in the whole collection about 10% have one here. The call rests on the fitted dose curve; in most records, active means well fitted curve in the direction sought with a large enough effect; inconclusive means small, poorly fitted or top-dose-only effect, or another doubt; inactive means no such curve, though single readings can be large; an effect the other way counts as inactive or inconclusive. Potency means the concentration at half of the fitted maximal effect.

SMILES	VP16 counter	ELG1 DNA repair	SW480 rereplic	MCF10A rereplic	RORgamma inh
O=[N+]([O-])c1cc(S(=O)(=O)C(F)(F)F)ccc1NCC1CCCO1 (configuration not stated)	-12.8%	19.2%	-1.2%	6.3%	?
COc1cc(CNn2cn[nH]c2=S)cc(Br)c1OCc1ccccc1F	-28.3%	-7.7%	5.3%	?	3.16µM*
Cc1cccc(C)c1N=C1NN=C(c2ccccc2F)CS1	10µM*	3.7%	nt	6.0%	7.94µM*
COc1c(O)ccc(/C=N\NC(=O)c2ccc3c(c2)OCO3)c1[N+](=O)[O-]	?	?	-7.2%	-5.7%	10µM*
CCC(=O)c1ccccc1OCCCCn1cncn1	3.7%	3.1%	-8.9%	14.3%	-33.9%[1.91 µM]
CC(=O)Nc1nc(C)c(-c2csc(Nc3cccc([N+](=O)[O-])c3)n2)s1	-29.2%	2.91µM*	14.0%	?	-23.7%
Cc1ccccc1NC(=O)NCc1ccccn1	nt	nt	0.8%	0.5%	nt
O=C(/C=C/c1ccccc1)Nc1ccc(CN2CCOCC2)cc1	3.4%	?	-6.8%	2.1%	-11.4%
Cc1cccc(C)c1NC(=S)NCCc1ccccn1	2.82µM*	2.5%	-1.8%	16.5%	1.41µM*
Cc1nn(-c2ccccc2)c(C)c1/C=N/NC(=O)c1cc(C(C)(C)C)[nH]n1	-2.0%	?	-4.5%	8.1%	?
O=C(N/N=C/c1ccc(O)cc1)c1ccc(COc2cc(Cl)ccc2Cl)o1	-7.3%	20.5%	2.4%	18.4µM*	34.6%
O=c1c2c(nc3c(-c4ccc(Cl)cc4)c[nH]n13)CCCC2	6.31µM*	10.3µM*	19.1%[9.22 µM]	1.6%	2.24µM*
Cn1c(=O)[nH]c(=O)c2c1nc(N1CCNCC1)n2Cc1ccccc1Cl	0.9%	0.6%	-37.9%	2.91µM*	25.9%
CCOc1ccc(C(=O)Nc2ccccc2CC)cc1[N+](=O)[O-]	0.3%	-5.1%	-4.4%	?	1.7%
CCCN(C(=O)c1cn(-c2ccccc2)nc1-c1ccc(OC)cc1)C1CCS(=O)(=O)C1 (configuration not stated)	nt	-16.2%	-6.6%	1.0%	nt
COC(=O)c1ccc(CNS(=O)(=O)c2ccc3ccccc3c2)cc1	4.8%	4.0%	6.4%	11.5%	10.3%
Cc1cc(NC(=O)c2cccs2)n(-c2nc3ccccc3[nH]2)n1	-8.6%	-11.8%	4.61µM*	?	13.0%
CCN1CCN(C(=O)c2ccc3c(=O)n(CCC4=CCCCC4)c(=O)[nH]c3c2)CC1	16.3%	?	-2.3%	28.3%	?
CC1=CC(C)(C)NC(=S)N1c1ccc(C)cc1C	2.82µM*	-26.9%	-18.6%	-0.7%	1.41µM*
O=C(NCc1nc2ccccc2[nH]1)C1=C[C@H](c2coc3ccccc3c2=O)C[C@H](OCc2ccc(CO)cc2)O1	12.2%	-39.1%	-1.8%	4.8%	10.0%
COc1ccc(-c2cc(C(=O)N3CCN(C(c4ccccc4)c4ccccc4)CC3)no2)cc1	0.5%	-3.0%	0.7%	?	9.7%
Cc1cccc(C)c1-n1c(C)cc(/C=N/NC(=O)CSc2ncccn2)c1C	15.8µM*	?	-23.1%	-34.7%	?
CCNC(=S)NS(=O)(=O)c1ccc(Cl)cc1	2.9%[0.365 µM]	1.7%	3.7%	1.2%	22.4µM*
Cc1ccc(N2C(=O)c3ccccc3C2O)nc1 (configuration not stated)	?	?	nt	nt	7.08µM*
COc1ccc(OC)c(NC(=O)/C=C/c2ccc(S(=O)(=O)N3CCOCC3)cc2)c1	nt	-22.8%	-2.4%	6.7%	nt
SMILES	VP16 counter	ELG1 DNA repair	SW480 rereplic	MCF10A rereplic	RORgamma inh
CN1CCN(S(=O)(=O)c2ccc(NC(=O)c3ccc(Br)s3)cc2)CC1	0.8%	12.0%	?	14.6µM*	39.6%
Cc1ccc2ncccc2c1NC(=S)NC(=O)c1ccccc1	24.9%	-28.1%	-0.2%	6.1%	8.91µM*
CCOc1ccc(Cl)cc1C1=CC(=O)C[C@H](c2ccc(OC)cc2)C1	nt	-11.6%	3.66µM*	?	nt
COc1ccc2ncc(S(=O)(=O)c3ccccc3)c(N3CCN(c4ccccc4)CC3)c2c1	-1.0%	16.4µM*	-9.7%	14.2%	-3.8%
COCc1cc(CN2CCCC(C(=O)Nc3ccc(-c4ccco4)cc3)C2)ccc1OC (configuration not stated)	5.2%	-15.5%	23.1µM*	1.7%	8.9%
Cn1nc(CC(=O)Nc2cccc3ncccc23)c2ccccc2c1=O	?	7.31µM*	3.6%	?	-11.5%
O=C(CSc1ncc(-c2ccc(F)cc2)n1Cc1ccco1)Nc1nccs1	-5.2%	2.5%	-0.2%	0.0%	-23.5%
COc1ccccc1NC(=O)c1ccc(S(=O)(=O)N(C)c2ccccc2OC)cc1	nt	?	2.4%	7.9%	nt
CCOc1ccc(N(CC(=O)Nc2cc(Cl)ccc2C)S(C)(=O)=O)cc1	-3.2%	-17.6%	18.4µM*	?	-9.2%
Cc1cc(NCc2ccccc2)nc(N2CCOCC2)n1	3.9%	-9.7%	-4.8%	3.9%	21.6%
COc1ccccc1NCC(O)Cn1c2ccccc2c2ccccc21 (configuration not stated)	-19.0%	?	?	?	14.2%
Cc1cc(C)n(-c2nc(NCc3cccnc3)c3c4c(sc3n2)COC(C)(C)C4)n1	6.31µM*	?	7.9%	1.8%	3.98µM*
COC(=O)Oc1ccc(/C=N/NC(=O)CN(c2ccccc2Cl)S(C)(=O)=O)cc1OC	-0.3%	-5.3%	?	2.3%	0.0089µM*
C=CCCCN(Cc1ccccc1)S(=O)(=O)c1ccccc1Br	?	-17.6%	-15.8%	?	32.4%
CCCCNC(=S)NNC(=O)c1cc(C2CC2)nc2ccccc12	?	0.2%	-2.3%	4.1%	6.31µM*
